{"source": "PubChem BioAssay (NCI)", "note": "About 83,000 compounds went through this panel and 20% of them were active in at least one assay; those are over-represented in the sample as a whole.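 How to read the values: 0–100, growth inhibition (40 = 60% inhibited); 0, no net growth; -100 to 0, cell death (-40 = 40% of starting cells died; -100 = all dead).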 Unmarked numbers belong to inactive results. The source made the active and inactive calls. How the source made its calls: active means growth percent below 10; inactive means the rest."}
{"test_system": "NCI-H226 lung", "assay": "NCI-60 one-dose screen, 48 h (100 = growth as untreated, 0 = no growth, -100 = all killed)", "details": "10 µM unless noted"}
{"smiles": "CC(=O)Nc1ccc2c(c1)Cc1c(F)cccc1-2", "growth": "89.4%"}
{"smiles": "COc1ccc(-c2cncnc2N)cc1OC", "growth": "107%"}
{"smiles": "CN(C)c1ccc2cc(-c3ccc(Cl)c(Cl)c3)c(N)nc2c1", "growth": "42.3%"}
{"smiles": "O=C(Nc1ccccn1)[C@H](O)[C@@H](O)C(=O)N1CCOCC1", "growth": "95.3%"}
{"smiles": "O=C(NC(=S)Nc1ccc(-c2nc3ccccc3[nH]2)cc1)c1ccc2ccccc2c1", "growth": "51.1%"}
{"smiles": "CCCCCCN(CCCCCC)CC(O)c1cccc2ccc(Cl)cc12", "note": "(stereo not drawn)", "growth": "85.6%"}
{"smiles": "Cc1ccc(S(=O)(=O)N(CC[C@@H]2C[C@H]2c2cc3ccccc3o2)C(=O)NC2CCCCC2)cc1", "growth": "87.3%"}
{"smiles": "Clc1ccc2[nH]c3c(NCCCN4CCOCC4)ncnc3c2c1", "growth": "86.1%"}
{"smiles": "Fc1ccc(Nc2ccc3cc(OCCCN4CCOCC4)ccc3n2)cc1F", "growth": "76.8%"}
{"smiles": "CNC(=O)NCC1OC(n2cnc3c(NC(=O)Nc4ccccc4)ncnc32)C2OC(C)(C)OC12", "note": "(stereo not drawn)", "growth": "109%"}
{"smiles": "CCN(CC)CCOC(=O)Nc1ccccc1Cl", "growth": "88.1%"}
{"smiles": "N=C(N)c1ccc(-c2ccc(-c3ccc(Cl)c(Cl)c3)o2)cc1", "growth": "90.5%"}
{"smiles": "Cc1[nH]c(-c2nc3ccccc3[nH]2)c(C)c1C(=O)N1CCc2sccc2C1", "growth": "88.3%"}
{"smiles": "CC(C)(C)c1ccc(C(=O)Nc2sc3c(c2C(N)=O)CCC(=O)C3)cc1", "growth": "30.8%"}
{"smiles": "Cc1nc(Nc2ccccn2)sc1C(=O)/C=C/c1ccc(Br)cc1", "growth": "85.6%"}
{"smiles": "C/C(=N\\NC(=O)Cn1c(-c2ccc(S(C)(=O)=O)cc2)nc2cc(Cl)ccc21)c1ccc(Cl)cc1", "growth": "79%"}
{"smiles": "CCOC(=O)c1c(C)[nH]c(C(=O)CCC(=O)OC)c1C", "growth": "95.8%"}
{"smiles": "C=C1C(=O)O[C@H]2[C@H]1CC/C(COC(=O)NCc1ccc(Cn3c(=O)sn(CCCCl)c3=O)cc1)=C\\CC[C@@]1(C)O[C@@H]21", "growth": "58.7%"}
{"smiles": "COc1cc(C2C=C(c3cccc(NC(C)=O)c3)Nc3ncnn32)cc(OC)c1OC", "note": "(stereo not drawn)", "growth": "43.5%"}
{"smiles": "O=C(Oc1ccc[nH]c1=O)c1cc([N+](=O)[O-])cc([N+](=O)[O-])c1", "growth": "104%"}
{"smiles": "COc1ccc(Oc2nc(Nc3ccc(N4CCOCC4)nc3)ncc2NC(=O)c2cc(OC)cc(OC)c2)cc1", "growth": "65%"}
{"smiles": "COC(=O)c1ccc2oc(NC(=O)c3ccc(N4CCOCC4)c([N+](=O)[O-])c3)nc2c1", "growth": "90.5%"}
{"smiles": "O=C1Nc2ccccc2/C1=N/N=C/c1ccc(OC2OC(CO)C(O)C(O)C2O)cc1", "note": "(stereo not drawn)", "growth": "104%"}
{"smiles": "C=CC(=O)Nc1cccc(C)c1Nc1cc(-c2cccnc2Cc2c(C)c(OC)cc(OC)c2C)ncn1", "growth": "46.1%"}
{"smiles": "OC(COc1cccc2ccccc12)CN1CCN(c2ccccc2)CC1", "note": "(stereo not drawn)", "growth": "99.1%"}
{"smiles": "CC(=O)Nc1cccc(C2=CC(c3ccc(C)cc3)n3ncnc3N2)c1", "note": "(stereo not drawn)", "growth": "92.7%"}
{"smiles": "O=C(CC12CC3CC(CC(C3)C1)C2)NCCOCCOCCNC(=O)c1cc2c(o1)C(=O)c1ccccc1C2=O", "growth": "-71.7% (active)"}
{"smiles": "N=C(N)c1ccc(-c2ccc(/C=C/c3ccccc3)s2)cc1", "growth": "84.7%"}
{"smiles": "CNC1(C#N)CCN(Cc2ccccc2)CC1", "growth": "104%"}
{"smiles": "O=C(/C=C/C12c3ccccc3C(c3ccccc31)C1C(=O)N(c3ccccc3)C(=O)C12)c1ccc(Cl)cc1", "note": "(stereo not drawn)", "growth": "-10% (active)"}
{"smiles": "CCNCCNc1cc(-c2ccc(Cl)cc2)c(C#N)c2nc3ccccc3n12", "growth": "56%"}
{"smiles": "CN(C)c1ccc2cc(-c3ccccc3F)c(N)nc2c1", "growth": "59.3%"}
{"smiles": "O=C1Nc2ccccc2/C1=N/N=C/c1c[nH]c2ccccc12", "growth": "62.7%"}
{"smiles": "COc1ccc(/C=C(\\C#N)n2nnc3ccccc32)cc1", "growth": "1.15% (active)"}
{"smiles": "N#Cc1c(Oc2ccc([N+](=O)[O-])cc2)nc2sc3cc(Cl)ccc3n2c1=N", "growth": "56.8%"}
{"smiles": "O=C(NCCOCCOCCOCCNC(=O)c1cc2c(o1)C(=O)c1ccccc1C2=O)NC12CC3CC(CC(C3)C1)C2", "growth": "-80.4% (active)"}
{"smiles": "O=C(Oc1ccc([N+](=O)[O-])cc1)c1ccc(CBr)cc1", "growth": "106%"}
{"smiles": "CCn1c(Sc2nnc(NC(=O)CCN3CCCC3)s2)nc2c1c(=O)n(C)c(=O)n2C", "growth": "103%"}
{"smiles": "CC(=[N-])N1CCC[C@@H](Nc2c3ccccc3nc3ccccc23)C1.[Cl][Pt].[NH-]CCC[NH-]", "growth": "-4.62% (active)"}
{"test_system": "NCI-H322M lung", "assay": "NCI-60 one-dose screen, 48 h (100 = growth as untreated, 0 = no growth, -100 = all killed)", "details": "10 µM unless noted"}
{"smiles": "CC(=O)Nc1ccc2c(c1)Cc1c(F)cccc1-2", "growth": "112%"}
{"smiles": "COc1ccc(-c2cncnc2N)cc1OC", "growth": "114%"}
{"smiles": "CN(C)c1ccc2cc(-c3ccc(Cl)c(Cl)c3)c(N)nc2c1", "growth": "54.6%"}
{"smiles": "O=C(Nc1ccccn1)[C@H](O)[C@@H](O)C(=O)N1CCOCC1", "growth": "115%"}
{"smiles": "O=C(NC(=S)Nc1ccc(-c2nc3ccccc3[nH]2)cc1)c1ccc2ccccc2c1", "growth": "21.5%"}
{"smiles": "CCCCCCN(CCCCCC)CC(O)c1cccc2ccc(Cl)cc12", "note": "(stereo not drawn)", "growth": "66.4%"}
{"smiles": "Cc1ccc(S(=O)(=O)N(CC[C@@H]2C[C@H]2c2cc3ccccc3o2)C(=O)NC2CCCCC2)cc1", "growth": "108%"}
{"smiles": "Clc1ccc2[nH]c3c(NCCCN4CCOCC4)ncnc3c2c1", "growth": "68.9%"}
{"smiles": "Fc1ccc(Nc2ccc3cc(OCCCN4CCOCC4)ccc3n2)cc1F", "growth": "71.4%"}
{"smiles": "CNC(=O)NCC1OC(n2cnc3c(NC(=O)Nc4ccccc4)ncnc32)C2OC(C)(C)OC12", "note": "(stereo not drawn)", "growth": "101%"}
{"smiles": "CCN(CC)CCOC(=O)Nc1ccccc1Cl", "growth": "92.7%"}
{"smiles": "N=C(N)c1ccc(-c2ccc(-c3ccc(Cl)c(Cl)c3)o2)cc1", "growth": "-23% (active)"}
{"smiles": "Cc1[nH]c(-c2nc3ccccc3[nH]2)c(C)c1C(=O)N1CCc2sccc2C1", "growth": "98.6%"}
{"smiles": "CC(C)(C)c1ccc(C(=O)Nc2sc3c(c2C(N)=O)CCC(=O)C3)cc1", "growth": "62.6%"}
{"smiles": "Cc1nc(Nc2ccccn2)sc1C(=O)/C=C/c1ccc(Br)cc1", "growth": "80%"}
{"smiles": "C/C(=N\\NC(=O)Cn1c(-c2ccc(S(C)(=O)=O)cc2)nc2cc(Cl)ccc21)c1ccc(Cl)cc1", "growth": "86%"}
{"smiles": "CCOC(=O)c1c(C)[nH]c(C(=O)CCC(=O)OC)c1C", "growth": "98.5%"}
{"smiles": "C=C1C(=O)O[C@H]2[C@H]1CC/C(COC(=O)NCc1ccc(Cn3c(=O)sn(CCCCl)c3=O)cc1)=C\\CC[C@@]1(C)O[C@@H]21", "growth": "88.8%"}
{"smiles": "COc1cc(C2C=C(c3cccc(NC(C)=O)c3)Nc3ncnn32)cc(OC)c1OC", "note": "(stereo not drawn)", "growth": "37%"}
{"smiles": "O=C(Oc1ccc[nH]c1=O)c1cc([N+](=O)[O-])cc([N+](=O)[O-])c1", "growth": "98.6%"}
{"smiles": "COc1ccc(Oc2nc(Nc3ccc(N4CCOCC4)nc3)ncc2NC(=O)c2cc(OC)cc(OC)c2)cc1", "growth": "88%"}
{"smiles": "COC(=O)c1ccc2oc(NC(=O)c3ccc(N4CCOCC4)c([N+](=O)[O-])c3)nc2c1", "growth": "92.6%"}
{"smiles": "O=C1Nc2ccccc2/C1=N/N=C/c1ccc(OC2OC(CO)C(O)C(O)C2O)cc1", "note": "(stereo not drawn)", "growth": "105%"}
{"smiles": "C=CC(=O)Nc1cccc(C)c1Nc1cc(-c2cccnc2Cc2c(C)c(OC)cc(OC)c2C)ncn1", "growth": "50.7%"}
{"smiles": "OC(COc1cccc2ccccc12)CN1CCN(c2ccccc2)CC1", "note": "(stereo not drawn)", "growth": "99.7%"}
{"smiles": "CC(=O)Nc1cccc(C2=CC(c3ccc(C)cc3)n3ncnc3N2)c1", "note": "(stereo not drawn)", "growth": "107%"}
{"smiles": "O=C(CC12CC3CC(CC(C3)C1)C2)NCCOCCOCCNC(=O)c1cc2c(o1)C(=O)c1ccccc1C2=O", "growth": "-90.2% (active)"}
{"smiles": "N=C(N)c1ccc(-c2ccc(/C=C/c3ccccc3)s2)cc1", "growth": "1% (active)"}
{"smiles": "CNC1(C#N)CCN(Cc2ccccc2)CC1", "growth": "336%"}
{"smiles": "O=C(/C=C/C12c3ccccc3C(c3ccccc31)C1C(=O)N(c3ccccc3)C(=O)C12)c1ccc(Cl)cc1", "note": "(stereo not drawn)", "growth": "35.3%"}
{"smiles": "CCNCCNc1cc(-c2ccc(Cl)cc2)c(C#N)c2nc3ccccc3n12", "growth": "2.72% (active)"}
{"smiles": "CN(C)c1ccc2cc(-c3ccccc3F)c(N)nc2c1", "growth": "55.1%"}
{"smiles": "O=C1Nc2ccccc2/C1=N/N=C/c1c[nH]c2ccccc12", "growth": "72.9%"}
{"smiles": "COc1ccc(/C=C(\\C#N)n2nnc3ccccc32)cc1", "growth": "25.8%"}
{"smiles": "N#Cc1c(Oc2ccc([N+](=O)[O-])cc2)nc2sc3cc(Cl)ccc3n2c1=N", "growth": "98.2%"}
{"smiles": "O=C(NCCOCCOCCOCCNC(=O)c1cc2c(o1)C(=O)c1ccccc1C2=O)NC12CC3CC(CC(C3)C1)C2", "growth": "-59.5% (active)"}
{"smiles": "O=C(Oc1ccc([N+](=O)[O-])cc1)c1ccc(CBr)cc1", "growth": "100%"}
{"smiles": "CCn1c(Sc2nnc(NC(=O)CCN3CCCC3)s2)nc2c1c(=O)n(C)c(=O)n2C", "growth": "105%"}
{"smiles": "CC(=[N-])N1CCC[C@@H](Nc2c3ccccc3nc3ccccc23)C1.[Cl][Pt].[NH-]CCC[NH-]", "growth": "44.9%"}
